PubChem BioAssay (NCI)
The panel holds about 83,000 compounds, 20% with a hit somewhere; the sample as a whole holds those more often.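 Results are percent growth after 48 hours of single-concentration exposure. 100 means growth as in untreated cells, lower positive values show inhibition; negative values down to -100 show cell death.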 Active and inactive are the calls of the source. Rule for the calls: active = growth percent below 10; inactive = the rest.

Experiments:
Assay in all cases: NCI-60 one-dose screen, 48 h (100 = growth as untreated, 0 = no growth, -100 = all killed)
Details in all cases: 10 µM unless noted
SK-MEL-2 melanoma = system: SK-MEL-2 melanoma
EKVX NSCLC = system: EKVX NSCLC
SN12C renal = system: SN12C renal
UO-31 renal = system: UO-31 renal
TK-10 renal = system: TK-10 renal
ACHN renal = system: ACHN renal
CAKI-1 renal = system: CAKI-1 renal
A498 renal = system: A498 renal
CCRF-CEM leukemia = system: CCRF-CEM leukemia
MOLT-4 leukemia = system: MOLT-4 leukemia
SR leukemia = system: SR leukemia
RPMI-8226 leukemia = system: RPMI-8226 leukemia
OVCAR-8 ovarian = system: OVCAR-8 ovarian
OVCAR-5 ovarian = system: OVCAR-5 ovarian
OVCAR-4 ovarian = system: OVCAR-4 ovarian
SK-OV-3 ovarian = system: SK-OV-3 ovarian
IGROV1 ovarian = system: IGROV1 ovarian
OVCAR-3 ovarian = system: OVCAR-3 ovarian
HS 578T breast = system: HS 578T breast
NCI/ADR-RES ovarian = system: NCI/ADR-RES ovarian

Measured: growth

CN(C)S(=O)(=O)Oc1ccc(-c2sc3cc(OS(=O)(=O)N(C)C)ccc3c2C(=O)c2ccc(OCCN3CCCCC3)cc2)cc1
active: SR leukemia -20.2%
inactive: SK-MEL-2 melanoma 75.5% | EKVX NSCLC 68.9% | SN12C renal 87.1% | UO-31 renal 43.6% | TK-10 renal 79% | ACHN renal 32.3% | CAKI-1 renal 73.4% | A498 renal 85.2% | CCRF-CEM leukemia 18.8% | MOLT-4 leukemia 36.6% | RPMI-8226 leukemia 38.1% | OVCAR-8 ovarian 43.8% | OVCAR-5 ovarian 78.4% | OVCAR-4 ovarian 49.7% | SK-OV-3 ovarian 62.4% | IGROV1 ovarian 81% | OVCAR-3 ovarian 69.3% | HS 578T breast 59.7% | NCI/ADR-RES ovarian 72.3%

O=C1/C=C/[C@@H](O)[C@@H]2C[C@@H](O)C[C@H]2/C=C/CCC[C@H](CCO)O1
inactive: SN12C renal 10.5% | UO-31 renal 18.1% | CCRF-CEM leukemia 18.8% | MOLT-4 leukemia 15.1% | RPMI-8226 leukemia 14.7% | OVCAR-8 ovarian 11% | OVCAR-5 ovarian 16.1% | OVCAR-4 ovarian 27.8% | SK-OV-3 ovarian 30.8% | IGROV1 ovarian 17.9% | HS 578T breast 29.4%
active: SK-MEL-2 melanoma -20.3% | EKVX NSCLC 9.95% | TK-10 renal -30.4% | ACHN renal 5.87% | CAKI-1 renal 1.05% | A498 renal -33.3% | SR leukemia 9.21% | OVCAR-3 ovarian -46.9% | NCI/ADR-RES ovarian 5.98%

CSc1nc(C)c([N+](=O)[O-])c(N)n1
inactive: SK-MEL-2 melanoma 109% | EKVX NSCLC 102% | SN12C renal 99.1% | UO-31 renal 98% | TK-10 renal 89.4% | ACHN renal 112% | CAKI-1 renal 98.4% | A498 renal 101% | CCRF-CEM leukemia 62.5% | MOLT-4 leukemia 93.4% | SR leukemia 96.3% | RPMI-8226 leukemia 78.4% | OVCAR-8 ovarian 100% | OVCAR-5 ovarian 118% | OVCAR-4 ovarian 104% | SK-OV-3 ovarian 85.1% | IGROV1 ovarian 110% | OVCAR-3 ovarian 114% | HS 578T breast 104% | NCI/ADR-RES ovarian 102%

CC(C)=CCNc1ncnc2c1ncn2C1OC(CO)C(O)C1O (stereo not given)
active: SK-MEL-2 melanoma -33.2% [1 mM] | SN12C renal -2.66% [1 mM] | UO-31 renal -72.4% [1 mM] | TK-10 renal -10.5% [1 mM] | ACHN renal 2.42% [1 mM] | CAKI-1 renal -36.9% [1 mM] | A498 renal -54.2% [1 mM] | CCRF-CEM leukemia -56.6% [1 mM] | MOLT-4 leukemia -26.6% [1 mM] | SR leukemia 1.23% [1 mM] | RPMI-8226 leukemia -40.1% [1 mM] | OVCAR-8 ovarian -40.8% [1 mM] | OVCAR-4 ovarian -2.16% [1 mM] | SK-OV-3 ovarian -21.5% [1 mM] | IGROV1 ovarian 4.13% [1 mM] | OVCAR-3 ovarian -69.9% [1 mM] | HS 578T breast -16.8% [1 mM] | NCI/ADR-RES ovarian -33.2% [1 mM]
inactive: EKVX NSCLC 41.1% [1 mM] | OVCAR-5 ovarian 19.2% [1 mM]

COC(=O)c1c2c(n3ccccc13)C(=O)c1ccccc1C2=O
inactive: SK-MEL-2 melanoma 75.3% | EKVX NSCLC 70.9% | SN12C renal 53.2% | UO-31 renal 35% | TK-10 renal 80.7% | ACHN renal 38.6% | CAKI-1 renal 56% | A498 renal 67.1% | CCRF-CEM leukemia 59.1% | MOLT-4 leukemia 35.5% | SR leukemia 38.7% | RPMI-8226 leukemia 68.3% | OVCAR-8 ovarian 45% | OVCAR-5 ovarian 116% | OVCAR-4 ovarian 77.3% | SK-OV-3 ovarian 94.8% | IGROV1 ovarian 57.5% | OVCAR-3 ovarian 55.7% | HS 578T breast 73.7% | NCI/ADR-RES ovarian 65.4%

Cc1ccc2c(=O)cc(C(=O)Nc3sc4c(c3C(=O)NCc3cccnc3)CCCC4)oc2c1C
inactive: SK-MEL-2 melanoma 109% | EKVX NSCLC 103% | SN12C renal 95.3% | UO-31 renal 78.5% | TK-10 renal 116% | ACHN renal 96.8% | CAKI-1 renal 90.6% | A498 renal 89.1% | CCRF-CEM leukemia 93% | MOLT-4 leukemia 90.3% | SR leukemia 89.8% | RPMI-8226 leukemia 102% | OVCAR-8 ovarian 98.4% | OVCAR-5 ovarian 105% | OVCAR-4 ovarian 105% | SK-OV-3 ovarian 100% | IGROV1 ovarian 100% | OVCAR-3 ovarian 106% | HS 578T breast 91.7% | NCI/ADR-RES ovarian 98.9%

CN1CCN(Cc2ccc(NC(=O)c3cncc(C#Cc4cnc5ccc(Cl)nn45)c3)cc2C(F)(F)F)CC1
active: SK-MEL-2 melanoma -46.1% | EKVX NSCLC -22% | SN12C renal 0.38% | UO-31 renal -11.5% | TK-10 renal 5.85% | ACHN renal 1.09% | CAKI-1 renal -13.6% | A498 renal -8.2% | CCRF-CEM leukemia 2.17% | MOLT-4 leukemia 3.14% | SR leukemia -2.72% | RPMI-8226 leukemia -25.6% | OVCAR-8 ovarian 8.97% | OVCAR-5 ovarian -4.08% | OVCAR-4 ovarian -4.08% | IGROV1 ovarian 1.12% | OVCAR-3 ovarian -5.42% | HS 578T breast -14.6% | NCI/ADR-RES ovarian 2.61%
inactive: SK-OV-3 ovarian 12.3%

O=C(NC1CC(F)C1)c1cc2cccnc2n1-c1ccc(Cl)c(Cl)c1 (stereo not given)
inactive: SK-MEL-2 melanoma 105% | EKVX NSCLC 98.5% | SN12C renal 96.4% | UO-31 renal 69.7% | TK-10 renal 90.2% | ACHN renal 95.5% | CAKI-1 renal 84.4% | A498 renal 99% | CCRF-CEM leukemia 99.7% | MOLT-4 leukemia 98.9% | SR leukemia 104% | RPMI-8226 leukemia 95.6% | OVCAR-8 ovarian 95.4% | OVCAR-5 ovarian 94.8% | OVCAR-4 ovarian 95.4% | SK-OV-3 ovarian 104% | IGROV1 ovarian 86.7% | OVCAR-3 ovarian 102% | HS 578T breast 99.2% | NCI/ADR-RES ovarian 90.1%

O=C(Nc1ccc(Cl)cc1)Oc1c(Cl)c(Cl)c(Cl)c(Cl)c1Cl
inactive: SK-MEL-2 melanoma 95.7% | EKVX NSCLC 80.6% | SN12C renal 97.6% | UO-31 renal 78.5% | TK-10 renal 115% | ACHN renal 87.9% | CAKI-1 renal 86.1% | A498 renal 74.6% | CCRF-CEM leukemia 92.1% | MOLT-4 leukemia 95.6% | SR leukemia 93.6% | RPMI-8226 leukemia 90.5% | OVCAR-8 ovarian 99.9% | OVCAR-5 ovarian 94.6% | OVCAR-4 ovarian 88.6% | SK-OV-3 ovarian 90% | IGROV1 ovarian 85.9% | OVCAR-3 ovarian 98.8% | HS 578T breast 87.8% | NCI/ADR-RES ovarian 94%

C=Cc1cnc(Nc2ccc(OC)cc2)nc1NCCCNC(=O)C1CCC1
active: SR leukemia 9.88%
inactive: SK-MEL-2 melanoma 87% | EKVX NSCLC 56.8% | SN12C renal 20.6% | UO-31 renal 10.2% | TK-10 renal 26% | ACHN renal 41.5% | CAKI-1 renal 14.4% | A498 renal 47.3% | CCRF-CEM leukemia 28% | MOLT-4 leukemia 24% | RPMI-8226 leukemia 43.8% | OVCAR-8 ovarian 49.2% | OVCAR-5 ovarian 48% | OVCAR-4 ovarian 46.4% | SK-OV-3 ovarian 20.4% | IGROV1 ovarian 44.6% | OVCAR-3 ovarian 48.2% | HS 578T breast 18.7% | NCI/ADR-RES ovarian 53.5%

CCOC(=O)CC1CSC(Nc2ccccc2)=N1 (stereo not given)
inactive: SK-MEL-2 melanoma 97.4% | EKVX NSCLC 104% | SN12C renal 103% | UO-31 renal 91.8% | TK-10 renal 86% | ACHN renal 105% | CAKI-1 renal 103% | A498 renal 83% | CCRF-CEM leukemia 98.3% | MOLT-4 leukemia 101% | SR leukemia 98.5% | RPMI-8226 leukemia 105% | OVCAR-8 ovarian 101% | OVCAR-5 ovarian 104% | OVCAR-4 ovarian 112% | SK-OV-3 ovarian 105% | IGROV1 ovarian 103% | OVCAR-3 ovarian 102% | HS 578T breast 103% | NCI/ADR-RES ovarian 99.8%

CSC(SC)=C(C#N)c1nc2ccccc2s1
inactive: SK-MEL-2 melanoma 40% | EKVX NSCLC 74.2% | SN12C renal 34.9% | UO-31 renal 51.8% | TK-10 renal 112% | ACHN renal 62.4% | CAKI-1 renal 55.8% | A498 renal 49.9% | CCRF-CEM leukemia 24.7% | MOLT-4 leukemia 63.6% | SR leukemia 81.2% | RPMI-8226 leukemia 25% | OVCAR-8 ovarian 70.2% | OVCAR-5 ovarian 72.5% | OVCAR-4 ovarian 68.1% | SK-OV-3 ovarian 19.6% | IGROV1 ovarian 49.3% | OVCAR-3 ovarian 70% | HS 578T breast 77.1% | NCI/ADR-RES ovarian 76.7%

CCOC(=O)c1c(C)c2c(n1Cc1ccccc1)CSCC2=O
active: SK-MEL-2 melanoma -14.5% [100 µM] | CAKI-1 renal -30.5% [100 µM] | SR leukemia -2.43% [100 µM] | RPMI-8226 leukemia -5.25% [100 µM] | OVCAR-3 ovarian -2.49% [100 µM] | NCI/ADR-RES ovarian -5.65% [100 µM]
inactive: EKVX NSCLC 12.4% [100 µM] | SN12C renal 13.7% [100 µM] | UO-31 renal 24.6% [100 µM] | TK-10 renal 11.5% [100 µM] | ACHN renal 10.6% [100 µM] | A498 renal 25.6% [100 µM] | CCRF-CEM leukemia 10.5% [100 µM] | MOLT-4 leukemia 12.9% [100 µM] | OVCAR-8 ovarian 17.7% [100 µM] | OVCAR-5 ovarian 33.6% [100 µM] | OVCAR-4 ovarian 11.8% [100 µM] | SK-OV-3 ovarian 19.8% [100 µM] | IGROV1 ovarian 32.6% [100 µM] | HS 578T breast 46.8% [100 µM]

Nc1nc(N)c2c(n1)NC(c1cccc(Nc3ccnc4cc(C(F)(F)F)ccc34)c1)CC(c1ccc(Br)cc1)=N2 (stereo not given)
active: MOLT-4 leukemia 9.24% | SR leukemia 0.0412% | RPMI-8226 leukemia 5.34%
inactive: SK-MEL-2 melanoma 52.4% | EKVX NSCLC 51.5% | SN12C renal 63% | UO-31 renal 62.2% | TK-10 renal 96.8% | ACHN renal 82% | CAKI-1 renal 48.6% | A498 renal 77.1% | CCRF-CEM leukemia 17% | OVCAR-8 ovarian 66% | OVCAR-5 ovarian 107% | OVCAR-4 ovarian 77.5% | SK-OV-3 ovarian 57.2% | IGROV1 ovarian 58.8% | OVCAR-3 ovarian 38.1% | HS 578T breast 68.4% | NCI/ADR-RES ovarian 56.5%

Cc1cc(Nc2ccc(C(=O)N3CCCC3)cc2)nc(NCCCNc2ccnc3cc(Cl)ccc23)n1
inactive: SK-MEL-2 melanoma 99.5% | EKVX NSCLC 101% | SN12C renal 85% | UO-31 renal 86.7% | TK-10 renal 106% | ACHN renal 99% | CAKI-1 renal 99.1% | A498 renal 95.2% | CCRF-CEM leukemia 65.3% | MOLT-4 leukemia 36.9% | SR leukemia 19.1% | RPMI-8226 leukemia 74.8% | OVCAR-8 ovarian 108% | OVCAR-5 ovarian 103% | OVCAR-4 ovarian 70% | SK-OV-3 ovarian 101% | IGROV1 ovarian 76.2% | OVCAR-3 ovarian 90.3% | HS 578T breast 92.3% | NCI/ADR-RES ovarian 99.8%
